Molecules are shown by their SMILES. Activity calls are given as the source filed them. Unless noted, no rule for the calls is given here.

The values below come from PubChem BioAssay.

A short description of experiment [1]: resazurin metabolic signal in HepG2 cells – cell-based, resazurin fluorescence, 24 h, PK04 Diversity Set, profiling panel (AID 1172). Also: test concentration not given here. As to conditions: HepG2 viability, higher = more signal. (Resazurin is reduced to fluorescent resorufin, in cell work by metabolically active cells.)
The nature of experiment [2]: budding yeast growth changes without added modifier – OD600, strain BY4716, 24 h, basal condition, primary screen (AID 1173). The following applies: S. cerevisiae BY4716 growth, OD600, 24 h; higher = more signal, called active from +8 up or from −8 down.
A short description of experiment [3]: viability profiling in MM1S myeloma cells – cell-based, resazurin fluorescence, basal, 24 h, PK04 Diversity Set, profiling panel (AID 1174).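 Also: MM1S multiple myeloma cell line; test concentration not given here.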 As to conditions: higher = more signal, called active from +8 up or from −8 down.
In experiment [4] the target is Dihydroorotate dehydrogenase (quinone), mitochondrial (Plasmodium falciparum (isolate 3D7)) (UniProt Q08210). Put plainly: inhibition of P. falciparum DHODH – biochemical, C-terminal His tag, absorbance 600 nm, primary screen (AID 1175).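 Also: recombinant parasite enzyme with a five histidine tag at its C terminus; test concentration not given here.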 As to conditions: PfDHODH enzyme, DCIP absorbance 600 nm; higher = more signal, called active from +8 up or from −8 down.
A short description of experiment [5]: inhibition of PAO1 biofilm formation – strain PAO1, LB-PBS medium, absorbance 600 nm, primary screen (AID 1176). Also: test concentration not given here. The following applies: P. aeruginosa PAO1 growth/biofilm, A600, 12 h; higher = more signal.
A short description of experiment [6]: growth modulation of vineyard yeast isolate – strain RM11-1a, OD600, basal, 24 h, primary screen (AID 1177).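 Also: cultures grown under basal conditions with no added stressor; test concentration not given here.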 The following applies: S. cerevisiae RM11-1a growth, OD600, 24 h; higher = more signal, called active from +8 up or from −8 down.
Experiment [7] is described as follows: growth of efflux-deficient E. coli DRC39 – strain DRC39, OD650, 24 h, E. coli filamentation inducers, primary screen (AID 1178).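 Also: growth measured as culture turbidity by optical density at 650 nm; test concentration not given here.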 The following applies: E. coli DRC39 acrAB, higher = more signal, called active from +8 up or from −8 down.
Experiment [8] in a line: growth of efflux-deficient E. coli DRC39 – strain DRC39, OD650, 48 h, E. coli filamentation inducers, primary screen (AID 1179).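 Also: screen aims at cell division blockers that make cells filament.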 As to conditions: E. coli DRC39 delta-acrAB growth, higher = more signal, called active from +8 up or from −8 down.
The nature of experiment [9]: viability profiling in RPMI8226 myeloma cells – cell-based, resazurin fluorescence, basal, 24 h, PK04 Diversity Set, profiling panel (AID 1180).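 Also: RPMI8826 multiple myeloma cell line at 5000 cells per well; test concentration not given here.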 The following applies: higher = more signal.
Experiment [10] has as its target E3 ubiquitin-protein ligase XIAP (Homo sapiens) (UniProt P98170). Put plainly: small molecules binding XIAP protein – biophysical, small-molecule microarray, fluorescence 635 nm, primary screen (AID 1181).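 Also: score merges 667 nm emission and signal to noise over triplicate slides.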 As to conditions: higher = more signal.

E3 ubiquitin-protein ligase XIAP (Homo sapiens), sequence (P98170 whole entry, looked up): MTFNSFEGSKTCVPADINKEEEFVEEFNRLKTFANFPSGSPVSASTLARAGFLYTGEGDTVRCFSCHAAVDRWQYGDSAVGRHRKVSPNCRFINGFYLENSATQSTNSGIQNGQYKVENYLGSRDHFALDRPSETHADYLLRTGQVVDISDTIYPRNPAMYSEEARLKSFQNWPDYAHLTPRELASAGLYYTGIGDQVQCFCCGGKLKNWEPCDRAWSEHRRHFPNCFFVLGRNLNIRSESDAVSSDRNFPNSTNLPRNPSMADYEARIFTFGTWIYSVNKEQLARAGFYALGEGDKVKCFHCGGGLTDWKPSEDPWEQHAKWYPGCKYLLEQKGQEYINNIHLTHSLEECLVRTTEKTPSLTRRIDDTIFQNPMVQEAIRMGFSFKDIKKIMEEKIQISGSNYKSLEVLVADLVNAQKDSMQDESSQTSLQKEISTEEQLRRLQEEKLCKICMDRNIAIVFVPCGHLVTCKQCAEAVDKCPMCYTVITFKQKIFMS
Dihydroorotate dehydrogenase (quinone), mitochondrial (Plasmodium falciparum (isolate 3D7)), sequence (Q08210 whole entry, looked up): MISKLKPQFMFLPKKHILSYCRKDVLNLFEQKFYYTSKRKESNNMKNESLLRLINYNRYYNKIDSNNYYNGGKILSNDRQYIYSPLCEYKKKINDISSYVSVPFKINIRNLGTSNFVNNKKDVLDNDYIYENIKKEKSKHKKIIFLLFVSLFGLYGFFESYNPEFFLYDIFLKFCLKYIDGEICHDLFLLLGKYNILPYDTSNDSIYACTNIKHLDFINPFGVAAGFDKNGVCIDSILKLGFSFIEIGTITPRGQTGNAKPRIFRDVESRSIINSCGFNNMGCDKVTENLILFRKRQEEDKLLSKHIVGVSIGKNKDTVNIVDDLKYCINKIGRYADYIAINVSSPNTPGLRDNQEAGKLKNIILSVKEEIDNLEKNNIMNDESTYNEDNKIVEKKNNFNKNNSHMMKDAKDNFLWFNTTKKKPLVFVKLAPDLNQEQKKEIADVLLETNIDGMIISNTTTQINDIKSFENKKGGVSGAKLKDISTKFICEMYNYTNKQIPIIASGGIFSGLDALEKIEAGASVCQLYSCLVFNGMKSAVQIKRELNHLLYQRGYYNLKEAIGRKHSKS

`CCOC(=O)C[C@H]1[C@H](OC(=O)Cc2ccc3c(c2)OCO3)[C@@H](NC(=O)c2ccccc2)c2cc(OCCCO)ccc2N1C(=O)c1ccccc1`: the z-score was -0.688 in experiment [1]; -0.271 (inactive) in [2]; 0.103 (inactive) in experiment [3]; 0.0885 (inactive) in experiment [5]; 0.0859 (inactive) in experiment [6]; 0.31 (inactive) in experiment [7]. For the same compound, the z-score in experiment [8] is 0.676 (inactive); in experiment [9], -0.19. For the same compound, the composite z-score is -1.11 (inactive) in experiment [4] and -0.309 in experiment [10].

For the compound `Cc1ccccc1C(O)C1C=CC2C(=O)N(Cc3ccccc3)C(=O)C2N1n1cnnc1` (stereo not given), the z-score is 1.09 in experiment [1]; 0.232 (inactive) in experiment [2]; -0.562 (inactive) in experiment [3]; 0.726 (inactive) in experiment [5]; -0.226 (inactive) in [6]; -0.197 (inactive) in experiment [7]. Moreover, the z-score was 0.208 (inactive) in [8] and -0.408 in experiment [9]. Also, the results for the composite z-score in [4] and in experiment [10] were -0.407 (inactive) and -0.184, respectively.

Regarding `CN1C(=O)C2C=CC(C(O)c3ccc(F)cc3)N(N3CCCCC3)C2C1=O` (stereo not given), the z-score in [1] is -1.49; in experiment [2] it was 1.62 (inactive); in experiment [3] it was -1.78 (inactive); in experiment [5] it was 1.41 (inactive); in experiment [6], 1.42 (inactive); in [7], -1.02 (inactive). Also, the z-score in experiment [8] was -0.837 (inactive); in experiment [9] it was -1.79. The composite z-score is -0.555 (inactive) in experiment [4] and -0.0727 in [10].

As to `O=C(C=C(CC(O)c1cccc(Cl)c1)OCCF)OCCF` (stereo not given), the z-score in experiment [1] is -0.0453; in experiment [2], -1.47 (inactive); in experiment [3] it was 0.0592 (inactive); in [5], -0.777 (inactive); in [6], -1.33 (inactive); in [7], -0.0441 (inactive). Moreover, the z-score in experiment [8] is 1.04 (inactive); in experiment [9], 0.335. For the same compound, the results for the composite z-score in [4] and in [10] were -2.48 (inactive) and 0.237, respectively.

In the case of `C[C@@H]1ON(c2ccccc2)[C@H](c2ccccc2)[C@H]1C(=O)N1C(=O)OC[C@H]1Cc1ccccc1`, the z-score in experiment [1] was 1.07; in experiment [2], 0.534 (inactive); in [3], 0.962 (inactive); in experiment [5], 0.0238 (inactive); in experiment [6], 1.39 (inactive); in experiment [7], 0.884 (inactive). Also, the z-score in [8] is 0.934 (inactive); in experiment [9], 0.852. In addition, the composite z-score in [4] was -0.255 (inactive); in [10] it was -0.1.

For `CC(C)c1ccc(NN2C(C(O)c3ccccn3)C=CC3C(=O)N(c4ccccc4)C(=O)C32)cc1` (stereo not given), the z-score in [1] is -0.981; in [2] it was -0.147 (inactive); in [3] it was -1.17 (inactive); in experiment [5], 0.0895 (inactive); in [6], 1.92 (inactive); in experiment [7] it was 0.235 (inactive). For the same compound, the z-score is 0.0644 (inactive) in experiment [8] and -0.698 in experiment [9]. Moreover, the composite z-score in experiment [4] is 1.87 (inactive); in experiment [10], -0.0559.

As to `CN1C(=O)C2C=CC(C(O)C3CCCCC3)N(N(c3ccccc3)c3ccccc3)C2C1=O` (stereo not given), the z-score in experiment [1] was -0.11; in experiment [2], 0.495 (inactive); in [3] it was -1.54 (inactive); in [5], 0.571 (inactive); in [6], 0.0139 (inactive); in experiment [7] it was -0.881 (inactive). Further, the z-score was -0.121 (inactive) in experiment [8] and -1.54 in experiment [9]. Besides, the composite z-score in experiment [4] is -0.15 (inactive); in experiment [10], 0.264.

Take `C=CCNC(=O)[C@@H]1[C@H]2C(=O)O[C@H](c3ccccc3)[C@H](c3ccccc3)N2[C@H](c2ccc(O)cc2)[C@@]12C(=O)Nc1ccc(C#CCCO)cc12`: the z-score in experiment [1] is 0.917; in experiment [2], -0.599 (inactive); in experiment [3] it was 0.343 (inactive); in [5], -0.212 (inactive); in experiment [6], -0.769 (inactive); in [7] it was 0.883 (inactive). The z-score in experiment [8] was -0.582 (inactive); in experiment [9] it was 1.32. In addition, the composite z-score is -0.489 (inactive) in experiment [4] and -0.377 in experiment [10].

Regarding `C=CCC(OC(C)=O)[C@@H]1[C@@H](N(Cc2cc3ccccc3o2)C(=O)Cc2ccc(OC)cc2)c2cc(OCCCO)ccc2N1C(=O)c1ccc(-c2ccccc2)cc1` (stereo not given in full), the z-score in experiment [1] is -0.877; in experiment [2], -0.464 (inactive); in [3], 1.05 (inactive); in [5], -0.558 (inactive); in [6], 0.275 (inactive); in experiment [7], 0.66 (inactive). Further, the z-score in experiment [8] is 0.16 (inactive); in [9], 0.337. The composite z-score in [4] was 0.849 (inactive); in experiment [10] it was -0.0575.

`COc1ccc([Si](C)(C)[C@@H]2[C@@H](CCO)O[C@]3(C(=O)N(Cc4ccccc4)c4ccc(N5CCCCC5=O)cc43)[C@H]2C)cc1`: the z-score in experiment [1] is -1.62; in experiment [2] it was 0.86 (inactive); in experiment [3] it was -3.11 (inactive); in experiment [5] it was -0.565 (inactive); in experiment [6], 3.49 (inactive); in experiment [7], -0.277 (inactive). The figures for the z-score in experiment [8] and in experiment [9] were -0.18 (inactive) and -2.29, respectively. The results for the composite z-score in experiment [4] and in experiment [10] were -2.04 (inactive) and -0.0826, respectively.
